# From PubChem BioAssay
# This is a sample that favours compounds with a hit; in the whole collection about 3.3% have one here.
# PERK inhibitor – block of dimerizer-induced PERK translation repression, primary screen, PERK inhibitor project, CHO PERK-DD cells, SEAP luminescence, HTS | inhibition, % at 5.6 µM | CHO PERK-DD fusion, SEAP luminescence translation reporter | 220,000 tested, 0.17% active | Eukaryotic translation initiation factor 2-alpha kinase 3 (Homo sapiens), Q9NZJ5;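 active = inhibition above the mean inhibition of all tested compounds plus 3 SD, set separately per screening campaign, cut at about 2.9% in these data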;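 also: PERK kinase domain activated by AP20187 dimerizer at 100 nM; 0% = DMSO with dimerizer and 100% = rapamycin at 8.4 µM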
# Arbovirus inh – antivirals against arbovirus infection, primary screen, cell-based, full library, 10K replicate subset. 200,000 tested, 0.37% active. inhibition, % at 10 µM. arbovirus infection cell-based antiviral screen. AID 1251, 2008; in the data active = inhibition above about 30%
# ROMK mod – ROMK potassium channel modulators, primary screen, cell-based, thallium flux, MLSMR library | ATP-sensitive inward rectifier potassium channel 1 (Homo sapiens), P48048 | Tet-inducible ROMK, thallium flux fluorescence; actives lie on both sides | B-score at 10 µM | 130,000 tested, 2% active;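 active = signal ratio slope over the read window, or its plate-corrected B-score, at least 3 SD from the plate mean, either direction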;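 also: B-score of the F/F0 ratio slope over 7 to 12 s after thallium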
# WT yeast gro inh – growth inhibition of WT strain, primary screen, mitochondrial fusion inhibitor project, WT and mutant strains, chemical genetic; mitochondrial fusion phenotypic screen; inhibition, % at 10 µM; 190,000 tested, 2.1% active; AID 1362, 2008; in the data active = inhibition above about 58%; tested in S. cerevisiae
# Numbers without * were called inactive; · = no result given.
SMILES,PERK inhibitor,Arbovirus inh,ROMK mod,WT yeast gro inh
Cc1cccnc1NC(=S)Nc1ccc(Br)cc1Cl,0.3,-6.9,-0.746,27.5
C=CCn1c(SCC(=O)c2[nH]c(C)c(C(=O)OCC)c2C)nc2scc(-c3ccc(OC)cc3)c2c1=O,0.3,-31.8,1.12,-10.6
CCOc1ccc(N2CC(C(=O)NC(C)C)CC2=O)cc1 (centres undefined),1.9,2.7,0.256,59.8*
Cc1csc(NC(=O)c2cccn2C)n1,1.2,0.3,·,84.9*
COc1ccc(C2CC(=O)c3cnn(-c4nc(C)cc(C)n4)c3C2)cc1OC (centres undefined),-1.7,·,·,·
CSc1nncn1/N=C/c1ccc([N+](=O)[O-])cc1,0.0,0.8,0.541,-19.6
O=C(NC(=S)Nc1nc2ccc(F)cc2s1)c1ccco1,0.4,0.8,0.92,2.9
CCOC(=O)c1cnc2ccc(C(=O)OC)cc2c1Nc1ccc2c(c1)OCCO2,-0.2,2.4,·,32.4
Cn1c(N2CCN(S(=O)(=O)c3ccc(Cl)cc3)CC2)nc2ccccc21,0.2,-5.6,0.0338,10.4
CN(c1ccccc1)c1ccc(/C=C(\CCC(=O)O)c2nc3ccccc3s2)cc1[N+](=O)[O-],0.7,37.1*,-0.145,23.6
COc1ccc(-c2nnc(NC(=O)c3ccccc3C)o2)cc1,·,-6.4,·,63.9*
Cc1ccc(Cn2nnc3c(=O)n(CC(=O)NCc4ccc5c(c4)OCO5)cnc32)cc1,0.1,-13.0,0.221,-13.7
c1ccc2c(c1)nc(CN1CCOCC1)n1c3ccccc3nc21,-0.8,-6.0,-0.502,80.7*
COc1cccc(-c2nnc(Nc3nc4c(F)cccc4s3)o2)c1,-0.8,-11.6,9.44*,11.2
CCOC(=O)C1=Nc2ccccc2C1=[N+]=[N-],2.4,45.0*,-0.0575,70.9
Cc1[nH]c2ccccc2c1C(=O)COC(=O)c1c(-c2ccccc2Cl)noc1C,-1.6,-29.8,-0.07,86.5*
Cc1ccc2cc(C3CC(c4ccco4)=NN3S(=O)(=O)c3ccccc3)c(Cl)nc2c1 (centres undefined),-0.2,37.3*,·,-1.6
CCN=c1scc(-c2ccco2)n1/N=C/c1ccc(OC)c(O)c1,0.1,14.0,0.321,58.6*
CCCCCCOc1ccc(NC(=O)CC2C(=O)N(CC)C(=S)N2Cc2ccco2)cc1 (centres undefined),-0.8,-30.0,-0.32,61.7*
COc1ccc(OC)c(Nc2cc(-c3ccccc3)nc(N)n2)c1,-1.0,-23.3,·,3.0
COc1ccc(NC(=O)c2cc(-c3ccccc3Cl)no2)cc1,0.3,0.7,·,84.9*
COc1ccc(C(=O)C2CCCN(C(=O)c3cccnc3SC)C2)c(C)c1 (centres undefined),0.4,-1.2,-0.59,-21.1
Cc1ccc(-c2cc3c(N=O)c4ccccc4c-3n[nH]2)cc1,-0.8,-15.3,-1.12,64.0*
CC(C)(C)C(=O)Nc1ccc(-c2nc3ccccc3c(=O)o2)cc1,1.4,12.3,-0.0747,-13.6
CCN(CC)c1ccc(C(=S)NCc2ccccc2)cc1,-0.8,-9.3,·,67.1*
SMILES,PERK inhibitor,Arbovirus inh,ROMK mod,WT yeast gro inh
O=C1Nc2ccccc2C1=Nc1ccc(-c2nnc3n2CCCCC3)cc1,0.8,-4.2,·,0.7
COC(=O)c1ccc(NC(=O)c2ccccc2NS(C)(=O)=O)cc1,0.9,51.5*,-0.273,-5.8
CC(=O)N/C(=C\c1ccccc1)C(=O)OCC(=O)N(C)C1CCCCC1,-0.3,2.3,·,1.6
COc1ccc(CN2CCN(C(=O)c3cc(-c4cccnc4)nc4ccc(Cl)cc34)CC2)c(OC)c1OC,0.3,-7.5,1.29,7.3
O=C(/C=C/c1cccc(Cl)c1)Nn1c(-c2cccs2)nc2ccccc2c1=O,0.3,-9.9,-0.349,-8.4
CCCCn1c(-c2csc3ccccc23)n[nH]c1=S,0.2,2.9,-1.35,25.8
CC(=O)Oc1ccc(N(c2ccccc2)S(=O)(=O)c2ccc(C)cc2)cc1,2.4,7.0,0.373,22.0
CCOC(=O)C(NS(=O)(=O)c1ccccc1)(C(F)(F)F)P(=O)(OCC(C)C)OCC(C)C (centres undefined),-0.5,16.1,-0.0105,2.3
O=C(c1ccc(Cl)cc1)N1CCC(O)(CSc2ccc(Cl)cc2)CC1,-0.1,-26.2,·,61.4*
CC1CC2=C(NC(=S)NC2c2ccccc2F)/C(=C/c2ccccc2F)C1 (centres undefined),0.2,-11.6,-0.381,79.8*
CCn1nc(C)c(NC(=O)c2cnn3c(C(F)F)cc(-c4ccccc4)nc23)c1C,0.4,-10.7,0.00173,-8.7
Cc1ccc(NC(=O)CSc2nc3[nH]ncc3c(=O)[nH]2)c(C)c1,1.0,0.4,-0.181,-2.9
Cc1ccc(OCCSc2nc(NC(C)C)nc(NC(C)C)n2)cc1,-0.8,-18.6,0.161,71.9*
CCCCCOc1ccc2oc(=O)c3c(c2c1)CCCN3C(=O)CN1CCCC(C(=O)OCC)C1 (centres undefined),-0.7,-24.5,-1.31,80.4*
COc1cccc(/C(O)=C2/C(=O)C(=O)N(CCCN(C)C)C2c2cccc(Cl)c2)c1 (centres undefined),·,·,0.115,·
COCc1nnc(NC(=O)c2ccc(S(=O)(=O)N3CCCc4ccccc43)cc2)o1,-0.5,-11.0,0.717,4.6
CCc1cccc(C)c1NC(=O)Nc1ccc2c(c1)OCO2,3.5*,-11.9,-0.415,-0.8
CCN=c1scc(-c2ccco2)n1/N=C/c1ccc(O)cc1,-0.9,-6.4,1.16,2.7
Cc1nn2c3ccccc3nc2n(Cc2ccccc2)c1=O,3.1*,·,·,·
Cc1ccc(CN2CCN(CCCn3cccn3)CC2CCO)cc1 (centres undefined),0.2,4.3,1.36,11.6
C=CCN=C(CC)C1=C(O)CCCC1=O,0.9,3.0,0.0271,-1.4
Cc1cc(C)c(CSc2ncnc3nc[nH]c23)c(C)c1,0.2,-24.1,-0.00541,69.4*
N/C(=N\OC(=O)N1c2ccccc2Sc2ccccc21)c1ccccc1,-0.8,-6.6,0.271,65.7*
CCCN1Cc2cccc(C(=O)NC(CC(=O)OCC)c3ccc(OCC)c(OC)c3)c2C1=O (centres undefined),-0.5,-0.5,-0.0168,-6.9
NS(=O)(=O)c1ccc(CCNC(=S)Nc2ccccc2)cc1,0.1,0.1,·,-11.6
SMILES,PERK inhibitor,Arbovirus inh,ROMK mod,WT yeast gro inh
O=C(c1ccc2c(c1)OCO2)N(Cc1ccco1)C1(C(=O)NC2CCCCC2)CCCCC1,-0.9,-10.9,-2.37,58.7*
O=S(=O)(NCC(Nc1ccc(Cl)cc1)c1ccccc1)c1ccccc1 (centres undefined),-0.3,-28.9,0.232,82.8*
CCCCn1c(-c2csc3c2CCC(C)C3)n[nH]c1=S (centres undefined),-0.2,12.6,·,75.8*
CN(Cc1ccccc1)S(=O)(=O)c1ccc(C(=O)Nc2nnc(C3CC3)o2)cc1,-0.8,-33.3,·,73.8*
COC(=O)c1ccccc1NC(=O)N[C@@H](C)C(=O)OC,0.3,-0.5,·,-8.3
Cc1ccnn2cc3c(=O)n(C)c(=O)n(C)c3c12,0.8,4.2,·,9.8
